Screens (PubChem BioAssay)
TDP1 block: qHTS Assay for Inhibitors of Tyrosyl-DNA Phosphodiesterase (TDP1); recombinant TDP1, AlphaScreen DNA substrate cleavage; Potency, µM (doses to about 130 µM), for the others: at the top dose activity change, negative = inhibition, most hits filed as inhibitors; 0.28% of 350,000 active; note: potency is the fitted concentration of half-maximal effect; % is set by controls: 0 for no effect and ±100 for the full control effect; nearly all actives have a fitted effect of over 40% in size
Target sequence (Q9NUW8 whole entry, looked up): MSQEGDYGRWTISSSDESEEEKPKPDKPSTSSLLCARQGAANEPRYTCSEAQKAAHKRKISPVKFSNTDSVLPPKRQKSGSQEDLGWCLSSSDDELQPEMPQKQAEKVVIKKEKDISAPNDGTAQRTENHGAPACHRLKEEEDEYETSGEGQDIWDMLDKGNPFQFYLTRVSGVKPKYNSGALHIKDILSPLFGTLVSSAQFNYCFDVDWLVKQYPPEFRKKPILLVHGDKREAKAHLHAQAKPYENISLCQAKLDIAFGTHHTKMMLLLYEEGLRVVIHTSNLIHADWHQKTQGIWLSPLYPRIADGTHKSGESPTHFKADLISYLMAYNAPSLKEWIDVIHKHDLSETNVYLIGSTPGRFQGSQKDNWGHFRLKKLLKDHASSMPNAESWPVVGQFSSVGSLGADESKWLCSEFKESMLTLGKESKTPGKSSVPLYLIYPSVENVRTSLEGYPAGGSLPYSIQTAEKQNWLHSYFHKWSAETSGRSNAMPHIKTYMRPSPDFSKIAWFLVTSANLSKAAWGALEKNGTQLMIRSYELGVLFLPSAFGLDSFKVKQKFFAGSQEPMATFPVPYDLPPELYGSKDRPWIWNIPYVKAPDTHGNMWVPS
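Enzyme-compound mixtures sat 15 min at room temperature, followed by a 5 min reaction with 15 nM final substrate and 10 min with AlphaScreen beads. Recombinant human Tdp1 was used at 1 nM final.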
TGFb inhibitor: qHTS for Inhibitors of TGF-b; AID 588855, 2011; Potency, µM (top dose mostly 46.1 µM), without a hit: top-dose activity, negative = inhibition, most hits filed as inhibitors; HepG2 CAGA-GFP TGF-b/SMAD3 reporter, GFP fluorescence, 18 h; TGF-beta stimulated, 500 pg/mL final; 1.2% of 410,000 active; note: potency is the fitted concentration of half-maximal effect; % is set by controls: 0 for no effect and ±100 for the full control effect; nearly all actives have a fitted effect of over 65% in size
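Read-out: total well GFP (ex488/em500-530) summed from mean per-cell fluorescence. Cells: HEPG2 CAGA-GFP, 1% FBS DMEM, 18 h at 37 degrees C with 500 pg/mL final TGF-beta. Unstimulated wells served as the full-inhibition control; stimulated DMSO wells = 0%.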
TDP1 cell CPT: qHTS for Inhibitors of human tyrosyl-DNA phosphodiesterase 1 (TDP1): qHTS in cells in presence of CPT; chicken DT40 Tdp1-/-;hTDP1 cells + 20 nM CPT, ATP luminescence, 48 h; Potency, µM (series often up to 46.2 µM), without a hit: at the highest dose activity change, negative = growth inhibition, actives largely listed as inhibitors; 12% of 420,000 active; AID 686979, 2013; note: potency is the fitted concentration of half-maximal effect; % is set by controls: 0 for no effect and ±100 for the full control effect; nearly all actives have a fitted effect of over 55% in size
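Chicken DT40 Tdp1-/- cells stably complemented with human TDP1 were seeded at 400 cells/well in medium containing 20 nM camptothecin, exposed to pin-transferred compounds, and grown at 37 °C for at least 48 hr. Viability was read as ATP luminescence.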
HepG2 tox: qHTS for Inhibitors of TGF-b: Cytotox Counterscreen | AID 588856, 2011 | 0.76% of 410,000 active | HepG2 CAGA-GFP viability, ATP luminescence, 18 h | Potency, µM (top dose mostly 46.1 µM), for inactives: at the highest dose activity change, negative = cytotoxicity, actives largely listed as cytotoxic; note: potency is the fitted concentration of half-maximal effect
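CellTiter-Glo luminescence gave cytotoxicity after 18 hours at 37 degrees C. The cells were HepG2 CAGA-GFP in 1% FBS DMEM, stimulated with 500 pg/mL TGF-beta after compound addition. %Activity was normalised to no-cell wells (complete cell-killing) and DMSO (no toxicity), and curves were fitted and classified.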
IL-1B inflam inh: qHTS for Inhibitors of Inflammasome Signaling: IL-1-beta AlphaLISA Primary Screen | THP-1 LPS/ATP IL-1B secretion, AlphaLISA, 16 h; stronger effect = lower value | activity change, % at 57.5 µM | 4.7% of 360,000 active | AID 743279, 2014; in the data active = activity change below about -50%; inconclusive = mostly about -30% to -49%; note: % is set by controls: 0 for no effect and ±100 for the full control effect
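THP-1 cells pretreated 1 hr with compounds (up to 57.5 uM final), then stimulated with LPS (250 ng/mL final) plus ATP (1.25 mM final); secreted IL-1B measured by AlphaLISA after 16 hr, decreased signal indicating inhibition.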
TDP1 cell noCPT: qHTS for Inhibitors of human tyrosyl-DNA phosphodiesterase 1 (TDP1): qHTS in cells in absence of CPT; DT40 Tdp1-/- hTDP1 cells, no CPT, ATP luminescence, 48 h; 15% of 420,000 active; Potency, µM (series often up to 46.2 µM), inactives show top-dose activity change, negative = growth inhibition, most hits filed as inhibitors; note: potency is the fitted concentration of half-maximal effect; % is set by controls: 0 for no effect and ±100 for the full control effect; nearly all actives have a fitted effect of over 55% in size
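A cellular qHTS used chicken DT40 cells lacking endogenous Tdp1 but carrying stably transfected human TDP1. Compounds were applied without camptothecin, and cell growth kinetics were judged by ATP-dependent luminescence after ≥48 hr.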
Numbers without * were called inactive; i = inactive; u = inconclusive; x = no result given; [ ] = remark or other dose. Shown are actives, neighbours in structure and some others; about 19% of the full set was active somewhere. Unless noted, calls come from the whole dose curve; as a rule, active = well fitted curve in the direction sought with a large enough effect; inconclusive = small, poorly fitted or top-dose-only effect, or another doubt; inactive = no such curve, though single readings can be large; an effect the other way counts as inactive or inconclusive.

SMILES | TDP1 block | TGFb inhibitor | TDP1 cell CPT | HepG2 tox | IL-1B inflam inh | TDP1 cell noCPT
CCCC/C=C1/CCC(CN(C)C)C1=O (centres undefined) | x | -9% | 2.1µM* | -4% | -28 | 2.3µM*
O=C(CNC(=O)C1CCCCC1)Nc1cc(Cl)ccc1Cl | 0% | -23% | -6% | -41% | 89 | -24%
Cc1ccc2c(c1)nnn2C1CCN(S(=O)(=O)c2cccc(S(=O)(=O)N(C)C)c2)CC1 | 5% | 11% | 18µM* | -43% | -17 | 15µM*
CC(C)c1ccc2c(c1)NC(c1ccncc1)=NC(c1cccs1)=N2 | 7% | u | u | -16% | x | 16µM*
Cc1ccc(F)cc1NC(=O)Cn1c(=O)nc(-c2ccccc2F)c2cc(Cl)ccc21 | 6% | -19% | -29% | -7% | x | u
Cc1ccc(CN2CCc3nnc(C(NS(C)(=O)=O)C(C)C)n3CC2)cc1C (centres undefined) | x | x | -12% | x | x | -1%
CCN(CCCNC(=O)c1nn(-c2ccc(C)cc2)c(=O)c2c1c1ccccc1n2C)c1ccccc1 | 7% | 3% | u | -7% | x | u
CC1CCCCN1Cc1c(O)ccc2c(=O)c(-c3ccc(Br)cc3)coc12 (centres undefined) | x | -10% | u | -1% | u | -11%
CC1CCCN(C(=O)COC(=O)CNC(=O)c2sc3ccccc3c2Cl)C1 (centres undefined) | -4% | 9% | 4% | 7% | -5 | 3%
O=S(=O)(NN1CCOCC1)c1cc(Cl)cc(Cl)c1O | 5%[56.1 µM] | 2% | 2% | 11% | i | 1%
COc1ccc(-c2nn(-c3ccccc3)cc2/C=N/N=C(N)N)cc1OC | 8% | u | 23µM* | -101% | u | 13µM*
CCc1nnc(NC(=O)CCS(=O)(=O)Cc2ccccc2)s1 | 6% | -3% | 15µM* | -10% | -6 | u
CCCC(=O)Nc1ncnc2c1ncn2C1OC2COP(=O)(O)OC2C1OC(=O)CCC (centres undefined) | -3%[56.1 µM] | x | x | x | x | x
Cn1nc(C(C)(C)C)cc1NC(=O)Nc1cc(Cl)cc(Cl)c1 | 6% | u | 16µM* | 16µM* | -98* | u
COc1ccc(Cc2nnc(C(=O)NCCCN3CCN(c4ccccc4F)CC3)o2)cc1OC | 3% | -9% | u | -6% | x | u
CCOC(=O)C1(CCOC)CCN(Cc2cccc(OCc3ccccc3)c2)CC1 | x | -15% | 15µM* | -40% | 0 | 16µM*
CCCCOc1cccc(OCC(=O)Nc2nc3ccccc3[nH]2)c1 | 0% | 14µM* | 21µM* | 13µM* | 1 | u
COc1ccc(NC(=O)C2CCCN(S(=O)(=O)c3ccc(Cl)cc3)C2)cc1 (centres undefined) | 5% | -27% | -1% | -1% | x | -1%
COc1ccc(C2CC(c3ccc(C)o3)=NN2C(C)=O)cc1 (centres undefined) | 3% | 2% | 8% | 1% | -1 | -16%
C=C(C)[C@@H]1CC=C(CN2CCC(N3CCC(C(=O)N4CCCC4)CC3)CC2)CC1 | 5% | 21% | 21µM* | 0% | -62* | 21µM*
Cc1nc2ccccc2nc1OCC(=O)Nc1ccc2ccccc2c1 | 1% | 0% | -9% | 1% | 5 | u
CSCCC(NC(=O)c1ccco1)C(=O)NNC(=O)c1n[nH]c(=O)c2ccccc12 (centres undefined) | -2% | 1% | u | -12% | 2 | 13%
COc1cc(OC)c(/C=N/NC(=O)COc2cccc3cccnc23)c(OC)c1 | 7% | -7% | -22% | 0% | -5 | -30%
COc1ccc(OCc2cc(C(=O)N3CCCC(O)C3)no2)c2ccccc12 (centres undefined) | 8% | 0% | -10% | -30% | -1 | -18%
COc1cc(=O)n2c(c1C(=O)N(C)Cc1ccsc1)CCN(Cc1c(C)nc3sccn13)CC2 | x | x | -4% | x | x | -24%
SMILES | TDP1 block | TGFb inhibitor | TDP1 cell CPT | HepG2 tox | IL-1B inflam inh | TDP1 cell noCPT
N#Cc1ccc(-n2c(-c3ccccc3)nnc2-c2ccccc2)cc1C#N | -4%[56.1 µM] | 2% | u | 2% | -74* | 16µM*
CCCCCc1ccc(OCCOCCn2c[n+](C)c3ccccc32)c(CCCCC)c1 | 6% | u | 2.3µM* | -113% | -94* | 2.1µM*
CC(C)NC(=O)N1CC[C@@]2(CCCN(S(C)(=O)=O)C2)C1 | x | x | 7% | x | x | 4%
COc1ccc(/C=C/c2ccncc2)c2ccccc12 | 5% | u | -21% | -40% | 12 | u
Cc1ccc(S(=O)(=O)NCc2ccc(C(=O)NCCc3cccc(C)c3)cc2)cc1 | -1% | -10% | u | 2% | x | u
O=S(=O)(NCc1c(Cl)cccc1Oc1ccccc1)c1ccc(F)cc1 | -10% | 11µM* | u | -45% | 34 | u
COC(=O)c1c(-n2c(C)cc(C=O)c2C)sc2c1CCCC2 | 6% | -4% | u | 1% | -63* | 22µM*
COc1ccc(CCNCC(O)COc2cccc(C(C)=O)c2)cc1OC (centres undefined) | x | -1% | -13% | -11% | -6 | u
Cc1cc(NC(=O)CCNS(=O)(=O)c2cccc3nsnc23)ccc1Br | 6% | u | -25% | -23% | x | -12%
Cc1ccc(Nc2nc(Cl)c(C=O)s2)cc1Cl | 5% | 5% | u | 2% | -102* | u
O=C(COCc1cc(-c2ccc3c(c2)OCO3)on1)Nc1cc(Cl)ccc1O | 4% | 1% | -14% | 5% | x | u
Cn1cccc1-c1nc2ccc(NC(=O)c3cccs3)cc2[nH]1 | 14% | 8% | u | -28% | u | 16µM*
Cc1ccc(NC(=O)CSc2nnc(-c3cc4occc4n3C)n2-c2ccccc2C)c(C)c1 | 0% | -4% | u | -15% | x | 18µM*
CCN1CCc2c(sc(NC(=O)c3ccc(S(=O)(=O)N(CC)c4ccccc4)cc3)c2C(N)=O)C1 | 5% | 96% | u | -55% | -96* | 15µM*
